# According to PubChem BioAssay (EPA / NIEHS):
# Active and inactive are the calls of the source. How the source made its calls: active means hit-call score of the fitted dose curve at least 0.9, where 1 is the maximum; inactive means score below 0.9.
# Read-out: TIMP metallopeptidase inhibitor 1 (TIMP1), TIMP1 (gene 7076)
# Experiment: BSK_hDFCGF_TIMP1: BioMAP Diversity Plus: hDFCGF Assay for TIMP metallopeptidase inhibitor 1 (TIMP1) Biomarker Activity (AID 2283062)
# Details: primary human foreskin fibroblasts; actives raise or lower the signal
# Description: BSK_hDFCGF is a cell-based, multiplexed-readout assay that uses foreskin fibroblast, a human skin primary cell, with measurements taken at 24 hours after chemical dosing in a 96-well plate.BSK_hDFCGF_TIMP1 is an assay component measured in the BSK_hDFCGF assay. It measures TIMP-1 antibody related to regulation of gene expression using ELISA technology.Data from the assay component BSK_hDFCGF_TIMP1 was analyzed into 1 assay endpoint. This assay endpoint, BSK_hDFCGF_TIMP1, was analyzed with bidirectional fitting relative to DMSO as the negative control and baseline of activity. Using a type of binding reporter, gain or loss-of-signal activity can be used to understand changes in the signaling as they relate to the gene TIMP1. Furthermore, this assay endpoint can be referred to as a primary readout, because this assay has produced multiple assay endpoints where this one serves a signaling function. To generalize the intended target to other relatable targets, this assay endpoint is annotated to the protease inhibitor intended target family, where the subfamily is metalloproteinase inhibitor.
# The levels of cell surface (or secreted, indicated by the prefix "s") biomarker endpoints were measured by ELISA. Overt cytotoxicity to cells in confluent adherent cultures (all systems other than the BT system) was assessed by measuring total protein levels using sulforhodamine B (SRB) staining in parallel cultures at the time of biomarker measurements, indicated as SRB endpoints. For proliferation assays for adherent cell types, individual cell types are cultured at sub-confluence and relative cell numbers quantified by SRB staining at time points optimized for each system (48 h: 3C and CASM3C systems; 72 h: BT and HDF3CGF systems; 96 h: SAg system). SRB was performed by staining cells with 0.1% SRB after fixation with 10% TCA and reading wells at 560 nm.Viability and proliferation of PBMC (T cells) was quantified by Alamar Blue reduction for the SAg and BT systems. For PBMC viability (referred to as PBMC Cytotoxicity within the assay endpoint names), cells were plated (75,000/well in a 96-well plate) and then chemical samples added for 1 h before addition of activators, SEB and TSST-1 (20 ng/mL final concentration each). Cells were incubated for 90 h. Then, Alamar Blue (20 uL/well) (Invitrogen, Cat DAL1100) was added for 6 h, and the plates were read with a fluorescence microplate reader at 546/580 nm (excitation/emission). For PBMC proliferation, cells were plated and activated as above but incubated for only 16 h prior to addition of Alamar Blue. Plates were read after 6 h.
Structure (SMILES),outcome,AC50
Cc1cc(Cc2ccc(N)c(C)c2)ccc1N,inactive,
CC(C)c1cccc(C(C)C)c1,inactive,
CCCCC(CC)COP(=O)(OCC(CC)CCCC)OCC(CC)CCCC (stereo not given),inactive,
NCCOCCOCCN,inactive,
CCCCCCC(C=O)=Cc1ccccc1,inactive,
O=C(O)c1cccnc1,inactive,
CC(C)OC(=O)C(C)(C)Oc1ccc(C(=O)c2ccc(Cl)cc2)cc1,inactive,
CC(=O)OCC(COC(C)=O)OC(C)=O,inactive,
Cc1ccc(-c2cc(C(F)(F)F)nn2-c2ccc(S(N)(=O)=O)cc2)cc1,inactive,
Cc1ccc(C(C)(C)C)c(O)c1,inactive,
O=NO,inactive,
O=C1O[C@H]([C@H](O)CO)C(O)=C1O,inactive,
Nc1nc(Cl)nc2c1ncn2[C@H]1C[C@H](O)[C@@H](CO)O1,inactive,
CC(=O)OC1CC(C)OC(C)O1 (stereo not given),inactive,
CCCC[C@H]1CN(CC2CCOCC2)C(=O)OC12CCN(C1(C)CCN(C(=O)c3c(C)ncnc3C)CC1)CC2,inactive,
COc1ccc(OC(F)(F)F)cc1CN[C@H]1CCCN[C@H]1c1ccccc1,inactive,
O=C1NC(=O)C(c2ccccc2)(c2ccccc2)N1,inactive,
CCOCCOCCO,inactive,
Oc1ccccc1O,inactive,
O=C(NS(=O)(=O)/C=C/c1cccs1)c1ccc(F)cc1Br,inactive,

Structure (SMILES),outcome,AC50
CC(=O)O[C@]1(C(C)=O)CC[C@H]2[C@@H]3C=C(Cl)C4=CC(=O)[C@@H]5C[C@@H]5[C@]4(C)[C@H]3CC[C@@]21C,inactive,
COC(=O)CCCC(=O)OC,inactive,
C=CCc1ccc(OC)c(OC)c1,inactive,
CC(=O)[C@@]1(O)CC[C@H]2[C@@H]3CCC4=CC(=O)CC[C@]4(C)[C@H]3CC[C@@]21C,inactive,
C/C=C/c1ccc(OC)cc1,inactive,
Cc1cn([C@H]2C=C[C@@H](CO)O2)c(=O)[nH]c1=O,inactive,
N[C@@H](Cc1c[nH]c2ccccc12)C(=O)O,inactive,
O=C(N[C@@H](c1ccccc1)[C@@H]1CCCCN1)c1cccc(C(F)(F)F)c1Cl,inactive,
COC(=O)CCC(=O)OC,inactive,
CCCCCCC(CCCCCCCCCCC(=O)OCC(COC(C)=O)OC(C)=O)OC(C)=O (stereo not given),inactive,
CC1=C(C)S(=O)(=O)CCS1(=O)=O,inactive,
O=C(O)CN(CC(=O)O)CC(=O)O,inactive,
S=c1[nH]c2ccccc2s1,inactive,
CCN(CC)CCOc1ccc(C(=C(Cl)c2ccccc2)c2ccccc2)cc1,,13.6 µM (active)
CCCCCCCC(=O)OC,inactive,
NC(=Nc1ccccc1)Nc1ccccc1,inactive,
OCC(CO)n1cnc(-c2ccc(F)cc2)c1-c1ccnc(Oc2ccccc2)n1,inactive,
NC1CCCCC1,inactive,
Cn1cnc2c1c(=O)[nH]c(=O)n2C,inactive,
CCCCCCCCCC[N+](C)(C)[O-],inactive,
